In test [1] the test system is Human papillomavirus type 1a protein E7 (residues 44-93). Nature of the test: HPV1a E7 fragment binders on microarrays, primary screen, biochemical, small-molecule microarray, residues 44-93, 635 nm fluorescence (AID 1108).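 Also: E7 fragment applied at 1 µg/mL in TBST for 1 h at 4 C; score combines spot fluorescence with its signal to noise ratio.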 As to conditions: small-molecule microarray binding, fluorescence 635 nm; higher = more signal.
Test [2] can be described thus: modulators of HCV replicon luciferase signal, primary screen, HCV replication inhibitor project, Huh7 cells, luciferase reporter (AID 1109).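 Also: huh7 hepatoma cells harbouring a luciferase neomycin HCV replicon reporter; luciferase luminescence as measure of HCV replicon replication; test concentration not given here.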 The following applies: 48 h, higher = more signal. For orientation: In antiviral work, replicon cells carry a viral genome segment that copies itself.
Test [3] has as its target Left-right determination factor 2 (Homo sapiens) (UniProt O00292). Briefly: LEFTY2 binders on small-molecule microarrays, primary screen, biochemical, small-molecule microarray, 635 nm fluorescence scan (AID 1110). The following applies: LEFTY2 binding, higher = more signal.
Test [4] addresses Calmodulin-1 (Homo sapiens) (UniProt P0DP23). Briefly: CALM1 binders on microarrays, EGTA buffer, profiling panel, biochemical, small-molecule microarray, Cy5-labelled CALM1 (AID 1111).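 Also: labelled calmodulin applied in Tris saline Tween buffer holding calcium plus EGTA and DTT.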 As to conditions: Cy5-CALM1 binding fluorescence, higher = more signal.
For test [5] the target is unchanged. Nature of the test: calcium-bound CALM1 binders on microarrays, profiling panel, artefact control for SMM control-protein annotation, biochemical, small-molecule microarray, Cy5-labelled CALM1, plus calcium (AID 1112).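 Also: score merges spot fluorescence with signal to noise from triplicate slides.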 The following applies: Cy5-CALM1 binding fluorescence, higher = more signal.
Test [6] can be described thus: small-molecule microarray binders of probe aWnt5a, primary screen, biochemical, biotinylated probe, 635/667 nm fluorescence (AID 1113).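 Also: score merges 667 nm fluorescence intensity with signal-to-noise per printed feature.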 As to conditions: higher = more signal.
Test [7] is described as follows: small-molecule microarray binders of probe aShh, primary screen, biochemical, biotinylated probe, 635/667 nm fluorescence (AID 1114).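 Also: probe is biotin-labelled aShh protein from a stem cell growth factor screen; measures binding of labelled protein to compounds printed on the slide; score merges feature fluorescence at 667 nm with signal-to-noise.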 The following applies: higher = more signal.
Test [8] can be described thus: small-molecule microarray binders of probe aNog, primary screen, biochemical, biotinylated probe, 635/667 nm fluorescence (AID 1115).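 Also: probe is biotinylated aNog protein used at 0.15 µg/mL for 1 h at 4 C; z-score combines 667 nm fluorescence of each spot with its signal to noise.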 The following applies: higher = more signal.
Test [9] concerns the target Torsin-1A-interacting protein 1 (Homo sapiens) (UniProt Q5JTV8). Nature of the test: LAP1 binders from COS7 cell lysate, primary screen, small-molecule microarray, 635/667 nm fluorescence (AID 1116). The following applies: COS7-hLAP1 lysate binding, 635 nm fluorescence, higher = more signal.
Test [10] deals with Alpha-bungarotoxin (Bungarus multicinctus) (UniProt P60615). Nature of the test: alpha-bungarotoxin binders on microarray, profiling panel, artefact control for SMM control protein annotation, biochemical, small-molecule microarray, Alexa647 label, 635/667 nm fluorescence (AID 1117). As to conditions: alpha-BTX-A647 binding fluorescence, higher = more signal.
Chain of Alpha-bungarotoxin (Bungarus multicinctus) (P60615 whole entry, looked up): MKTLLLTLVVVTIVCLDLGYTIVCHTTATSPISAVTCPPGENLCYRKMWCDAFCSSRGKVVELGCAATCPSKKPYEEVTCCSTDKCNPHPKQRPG

Chain of Torsin-1A-interacting protein 1 (Homo sapiens) (Q5JTV8 whole entry, looked up): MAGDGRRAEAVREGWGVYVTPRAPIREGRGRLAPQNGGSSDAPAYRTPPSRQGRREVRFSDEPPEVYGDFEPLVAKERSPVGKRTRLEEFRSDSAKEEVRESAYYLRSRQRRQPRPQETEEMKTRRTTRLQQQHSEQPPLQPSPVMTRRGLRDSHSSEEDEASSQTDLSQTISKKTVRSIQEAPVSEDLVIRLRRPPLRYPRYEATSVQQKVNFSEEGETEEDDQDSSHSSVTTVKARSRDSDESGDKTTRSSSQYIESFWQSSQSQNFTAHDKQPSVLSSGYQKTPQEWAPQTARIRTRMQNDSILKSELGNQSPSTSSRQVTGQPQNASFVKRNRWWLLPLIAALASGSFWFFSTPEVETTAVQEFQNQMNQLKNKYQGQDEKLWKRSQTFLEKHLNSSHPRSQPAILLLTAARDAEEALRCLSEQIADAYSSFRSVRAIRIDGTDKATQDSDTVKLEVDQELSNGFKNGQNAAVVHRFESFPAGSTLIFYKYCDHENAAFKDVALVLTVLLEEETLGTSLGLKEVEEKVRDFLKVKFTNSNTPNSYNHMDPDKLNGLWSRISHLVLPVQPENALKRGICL
Chain of Left-right determination factor 2 (Homo sapiens) (O00292 whole entry, looked up): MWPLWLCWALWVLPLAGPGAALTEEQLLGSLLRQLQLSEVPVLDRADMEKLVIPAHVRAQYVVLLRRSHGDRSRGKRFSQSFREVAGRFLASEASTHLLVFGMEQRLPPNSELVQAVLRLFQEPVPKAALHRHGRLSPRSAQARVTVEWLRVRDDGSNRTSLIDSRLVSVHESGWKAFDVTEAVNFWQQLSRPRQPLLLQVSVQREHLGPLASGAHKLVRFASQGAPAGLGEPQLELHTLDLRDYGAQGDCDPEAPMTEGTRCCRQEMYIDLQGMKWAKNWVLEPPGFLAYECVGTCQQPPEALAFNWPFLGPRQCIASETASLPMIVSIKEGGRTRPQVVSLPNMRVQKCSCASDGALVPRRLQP

As for `Cc1ccc(S(=O)(=O)n2c3ccccc3c3nnc(C(=O)c4ccccc4)nc32)cc1`, the composite z-score in [1] is -0.463; in [3], 0.563; in test [4], -0.357; in [5], -0.367; in test [6], 0.0491; in test [7], -0.332. For the same molecule, the figures for the composite z-score in test [8], in [9] and in [10] were -0.0926, 0.302 and -0.306, respectively. Moreover, in test [2], the z-score stood at 3.59.
Turning to `O=c1n(Cc2cc3c(cc2Cl)OCO3)c(=O)n2n1CC[C@@H]1C(=NOCc3ccccc3)[C@H]3O[C@H]3[C@@H](O)[C@@H]12`, the composite z-score in test [1] was 0.439; in [3] it was 0.582; in test [4] it was 0.0528; in [5] it was -0.827; in [6] it was -0.152; in [7], -0.34. Besides, the values for the composite z-score in test [8], in test [9] and in test [10] were -0.519, 0.157 and -0.0536, respectively. The molecule also registered a z-score in test [2] of 0.51.
In the case of `COC(=O)CC=C[C@@H](C)[C@@H](C=NOC[C@@H](O)[C@H]1O[C@@H]2OC(C)(C)O[C@@H]2[C@H]1O)NS(=O)(=O)c1ccc(C)cc1`, the composite z-score in [1] was 0.496; in test [3], 0.417; in test [4], 0.0636; in [5], -0.627; in test [6] it was -0.0882; in test [7], -0.715. Also, the results for the composite z-score in test [8], in test [9] and in test [10] were 0.0416, 0.167 and 0.101, respectively. For the same molecule, the z-score in [2] was -0.499.
Turning to `COc1ccc(O[C@H]2C=C[C@@H](c3ccccc3)O[C@@H]2CON=C(C)CCN2CCc3nc(-c4ccccc4)c(-c4ccccc4)cc3C2)cc1`, the composite z-score in [1] was -0.797; in test [3], -0.417; in test [4], 0.387; in [5], -0.0427; in [6], -0.169; in [7], -0.123. For the same molecule, the composite z-score in test [8] is -0.198; in test [9], 0.173; in [10], 0.67. In addition, the z-score in test [2] is -3.38.
`O=C1C[C@@H](O)[C@@H](O)[C@@H]2[C@@H]3C(=O)N(c4cccc(Oc5ccccc5)c4)C(=O)[C@@H]3CC[C@H]12`: the composite z-score in test [1] is -0.252; in test [3], 0.43; in test [4], 0.118; in test [5], -0.294; in test [6], -0.128; in test [7] it was -0.366. The composite z-score is -0.341 in [8], 0.132 in test [9] and 0.62 in test [10]. Further, the z-score in test [2] came out at 0.33.
Regarding `CO[C@H]1COC(=O)[C@@H](C)COC(=O)[C@H](C)NC(=O)CC=C[C@H]1C`, the composite z-score in test [1] is -0.328; in test [3], 1.28; in test [4], -0.451; in test [5], -1.98; in test [6] it was -0.178; in [7] it was -0.243. Moreover, the figures for the composite z-score in test [8], in test [9] and in test [10] were -0.379, -0.15 and -0.354, respectively. Besides, the z-score in [2] is -0.399.
Take `CON=C1[C@H]2CCn3c(=O)n(-c4ccccc4)c(=O)n3[C@H]2[C@H](O)[C@@H]2O[C@H]12`: the composite z-score in test [1] is 0.548; in test [3] it was 0.661; in test [4], -0.345; in [5], -0.536; in [6], -0.0445; in test [7] it was -0.138. Further, the composite z-score was -0.158 in test [8], -0.501 in test [9] and 0.269 in [10]. The molecule also returned a z-score in test [2] of -2.1.
Take `CC(=O)OC[C@H]1O[C@H](CC=NO[C@H](C)c2cn([C@H](CO)Cc3ccccc3)nn2)C=C[C@@H]1OC(C)=O`: the composite z-score in test [1] was 1.16; in test [3], 0.852; in test [4], 0.081; in [5] it was -0.367; in test [6], -0.0231; in [7] it was -0.0553. Besides, the composite z-score worked out at 0.223 in test [8], 0.213 in test [9] and 1.27 in test [10]. The z-score in test [2] is -0.355.
As for `CC(C)=CCCC(C)=CCON=C1C[C@@H](O)[C@@H](O)[C@@H]2[C@@H]3C(=O)N(C[C@@H]4CCCO4)C(=O)[C@@H]3CC[C@H]12`, the composite z-score in test [1] is 1.11; in test [3], 0.957; in test [4], 0.0209; in test [5], 0.228; in [6] it was -0.0783; in test [7] it was 0.0952. Moreover, the results for the composite z-score in test [8], in test [9] and in [10] were -0.278, 0.986 and 1.15, respectively. In test [2], the z-score is -0.0626.
As to `C#CCCCON=C1C[C@@H](O)[C@@H](O)[C@@H]2[C@@H]3C(=O)N(c4ccc(F)cc4F)C(=O)[C@@H]3CC[C@H]12`, the composite z-score was 0.299 in [1]; 0.358 in test [3]; -0.353 in test [4]; -0.693 in [5]; -0.006 in [6]; -0.0533 in test [7]. Moreover, the composite z-score in test [8] was -0.21; in [9], -0.0188; in test [10] it was 0.239. The z-score in [2] turned out to be 0.0534.
`CON=C[C@@H](C)[C@H](OCc1ccccc1)C(C)C`: the composite z-score was -0.933 in test [1]; 0.418 in test [3]; -0.442 in [4]; -0.418 in test [5]; -0.0882 in test [6]; -0.419 in test [7]. Further, the composite z-score was -0.204 in [8], 1.15 in test [9] and -0.11 in [10]. Besides, in test [2], the z-score is -0.131.
Turning to `CCOC(=O)[C@H](Cc1ccccc1)NC(=O)CCC1CC(OC(=O)NCc2cccc3ccccc23)CC2(CCCC(COC(=O)NCC(c3ccccc3)c3ccccc3)O2)O1` (stereo not given in full), the composite z-score was 0.313 in [1]; 0.567 in test [3]; -0.328 in test [4]; -0.43 in [5]; -0.096 in [6]; -0.2 in test [7]. In addition, the composite z-score in test [8] was -0.187; in test [9], 0.18; in test [10], -0.0602. The molecule further returned a z-score in [2] of -1.46.
`CON=C(C)CCC(=O)OC[C@H]1O[C@H](c2ccccc2)C=C[C@@H]1Oc1ccc(OC)cc1`: the composite z-score is -0.65 in [1]; 0.353 in [3]; -0.515 in [4]; -0.724 in [5]; 0.0257 in test [6]; -0.0769 in test [7]. The figures for the composite z-score in test [8], in [9] and in test [10] were -0.148, 0.474 and -0.0686, respectively. In addition, the z-score in test [2] turned out to be 0.275.
Turning to `C[C@@H](c1ccccc1)N1C(=O)[C@H]2[C@H]3[C@H](O)[C@H](O)CC(=O)[C@H]3CC[C@H]2C1=O`, the composite z-score in test [1] was 0.295; in [3] it was 0.461; in test [4], 0.364; in test [5] it was -0.255; in test [6], -0.154; in test [7], -0.206. Moreover, the composite z-score in test [8] was -0.026; in test [9] it was -0.0326; in test [10], -0.0931. The z-score in test [2] was -0.127.
For `CC(=O)OC[C@H]1O[C@@H](ON=C(C)CCN2CCCc3nc(C)c(C)cc32)[C@H](OC(C)=O)[C@@H](OC(C)=O)[C@@H]1OC(C)=O`, the composite z-score in [1] is 1.38; in test [3], 0.737; in [4], 0.113; in test [5] it was -0.743; in test [6], -0.117; in [7] it was -0.167. Besides, the figures for the composite z-score in [8], in [9] and in test [10] were 0.0401, 0.466 and 0.0927, respectively. Also, the z-score in test [2] was -1.14.
For the molecule `C=CC[C@@H]1C=C[C@H](ON=C(C)CCC(=O)OC[C@H]2O[C@H](C#Cc3ccccc3)C=C[C@@H]2Oc2ccc(C)cc2)[C@@H](CO)O1`, the composite z-score was 1.42 in test [1]; 0.605 in test [3]; 0.759 in test [4]; 0.188 in test [5]; -0.0236 in [6]; 0.0639 in test [7]. Besides, the composite z-score was -0.0463 in test [8], 0.728 in test [9] and 0.742 in [10]. The molecule further yielded a z-score in test [2] of 0.568.
For `CCCNC(=O)OC[C@H]1O[C@H](CCON=C(C)CCN2CCc3nc(CC)c(CC)cc3C2)C=C[C@@H]1Oc1ccc(OC)cc1`, the composite z-score is -0.263 in [1]; 0.223 in test [3]; -0.254 in test [4]; -0.875 in [5]; -0.034 in [6]; -0.154 in [7]. In addition, the composite z-score was -0.4 in test [8], 0.345 in [9] and 0.381 in test [10]. In addition, the z-score in test [2] is -3.27.

(Values after PubChem BioAssay.)
